Reference: PubChem BioAssay (EPA / NIEHS)
Several values for one entry are separate records, joined by “and”; a condition that tells them apart may be missing. Identical values can stand only once. Activity calls are given as the source filed them. The calls were made as follows: active = hit-call score of the fitted dose curve at least 0.9, where 1 is the maximum; inactive = score below 0.9.

What follows are compounds tested on Monokine induced gamma interferon (MIG), CXCL9 (gene 4283) (assay: BSK_SAg_MIG: BioMAP Diversity Plus: SAg Assay for Monokine induced gamma interferon (MIG) Biomarker Activity (AID 2283092)). Details: primary human HUVEC with PBMC; actives raise or lower the signal.
Method: BSK_SAg is a cell-based, multiplexed-readout assay that uses umbilical vein endothelium and peripheral blood mononuclear cells, a human vascular primary cell co-culture, with measurements taken at 24 hours after chemical dosing in a 96-well plate.BSK_SAg_MIG is an assay component measured in the BSK_SAg assay. It measures MIG antibody related to regulation of gene expression using ELISA technology.Data from the assay component BSK_SAg_MIG was analyzed into 1 assay endpoint. This assay endpoint, BSK_SAg_MIG, was analyzed with bidirectional fitting relative to DMSO as the negative control and baseline of activity. Using a type of binding reporter, gain or loss-of-signal activity can be used to understand changes in the signaling as they relate to the gene CXCL9. Furthermore, this assay endpoint can be referred to as a primary readout, because this assay has produced multiple assay endpoints where this one serves a signaling function. To generalize the intended target to other relatable targets, this assay endpoint is annotated to the cytokine intended target family, where the subfamily is chemotactic factor.
The levels of cell surface (or secreted, indicated by the prefix "s") biomarker endpoints were measured by ELISA. Overt cytotoxicity to cells in confluent adherent cultures (all systems other than the BT system) was assessed by measuring total protein levels using sulforhodamine B (SRB) staining in parallel cultures at the time of biomarker measurements, indicated as SRB endpoints. For proliferation assays for adherent cell types, individual cell types are cultured at sub-confluence and relative cell numbers quantified by SRB staining at time points optimized for each system (48 h: 3C and CASM3C systems; 72 h: BT and HDF3CGF systems; 96 h: SAg system). SRB was performed by staining cells with 0.1% SRB after fixation with 10% TCA and reading wells at 560 nm.Viability and proliferation of PBMC (T cells) was quantified by Alamar Blue reduction for the SAg and BT systems. For PBMC viability (referred to as PBMC Cytotoxicity within the assay endpoint names), cells were plated (75,000/well in a 96-well plate) and then chemical samples added for 1 h before addition of activators, SEB and TSST-1 (20 ng/mL final concentration each). Cells were incubated for 90 h. Then, Alamar Blue (20 uL/well) (Invitrogen, Cat DAL1100) was added for 6 h, and the plates were read with a fluorescence microplate reader at 546/580 nm (excitation/emission). For PBMC proliferation, cells were plated and activated as above but incubated for only 16 h prior to addition of Alamar Blue. Plates were read after 6 h.

outcome, inactive:
O=c1c2ccccc2oc2ccccc12
C=CC=CC=CCCCCC
C/C=C\C/C=C/CCCCCCCCOC(C)=O
C=CCOc1c(Br)cc(Br)cc1Br
COCc1c(C(C)C)nc(C(C)C)c(/C=C/[C@@H](O)C[C@@H](O)CC(=O)O)c1-c1ccc(F)cc1
CC1OC1C1CCC2(C)OC2C1 (stereo unspecified)
C=CCOCC(O)CCl (stereo unspecified)
CCCCC(CC)COC(=O)c1ccccc1O (stereo unspecified)
CCCCC(CC)COCC1CO1 (stereo unspecified)
CC(C)C(=O)C(C)C
S=C(NC1CCCCC1)NC1CCCCC1
C=C[Si](OC(C)=O)(OC(C)=O)OC(C)=O
N#[N+]c1ccc2c(S(=O)(=O)[O-])cccc2c1O
O=Nc1ccc(O)cc1
COc1ccc2nc(N)sc2c1
O=C1CCCN1CCO
CN1C(=O)N(C)C(O)C1O (stereo unspecified)
c1ccc2c(c1)ccc1ncccc12
O=C(c1ccc(O)cc1)c1ccc(O)cc1O
CCOc1nc(F)cc2nc(S(=O)(=O)Nc3c(Cl)cccc3C(=O)OC)nn12
c1ccc2c(c1)ccc1cc3c(ccc4ccccc43)cc12
O=C(Nc1ccccc1SSc1ccccc1NC(=O)c1ccccc1)c1ccccc1
c1ccc(-c2ccccn2)nc1
CCCCCCCCc1ccc(Nc2ccc(CCCCCCCC)cc2)cc1
CO[Si](OC)(OC)c1ccccc1
CC(C)(c1cc(Br)c(OCCO)c(Br)c1)c1cc(Br)c(OCCO)c(Br)c1
CCO[Si](CCCN=C=O)(OCC)OCC
CCO[Si](C)(OCC)OCC
CCCCNc1ccc(NCCCC)c2c1C(=O)c1ccccc1C2=O

AC50, active:
O=C(Cl)c1cc(C(=O)Cl)cc(C(=O)Cl)c1 34.2 µM
CCOC(=O)c1ccccc1C(=C1C=C(Br)C(=O)C(Br)=C1)c1cc(Br)c(O)c(Br)c1 22.2 µM and 23 µM
Nc1ccc(N)c(Cl)c1 30.4 µM and 31.3 µM
C=CC(=O)OCC(Br)CBr (stereo unspecified) 20 µM
C#CC1(O)CC[C@H]2[C@@H]3CCC4=CCCC[C@@H]4[C@H]3CC[C@@]21C (stereo partly specified) 31.8 µM
CCCCC/C=C\C/C=C\CCCCCCCC(=O)OC 31.4 µM
CCCCCCCCCCCCCCCC[N+](C)(C)CC 3.51 µM
